Reference: PubChem BioAssay

How the values were obtained:
[1] = NFkB reporter suppression in cystic fibrosis bronchial cells – cell-based, uHTS hits, panel, cytotoxicity readout, dose response (AID 624344); details: CF bronchial epithelial cells, PAF-induced NFkB reporter inhibition, with PAF, run 1; at 79 µM (top of the series) unless noted
[2] = as above; details: CF bronchial epithelial cells, PAF-induced NFkB reporter inhibition, with PAF, run 2; at 79 µM (top of the series) unless noted

| Structure (SMILES) | inhibition [1] [%] | inhibition [2] [%] |
| --- | --- | --- |
| O=C(NNC(=S)Nc1cccc(C(F)(F)F)c1)c1cccc(Cl)c1 | 115 | 93.8 |
| CCC1(O)C(=O)OCc2c1cc1n(c2=O)Cc2cc3cc(O)ccc3nc2-1 (configuration not stated) | 106 | 88.8 |
| COc1ccc(C2=Nn3c(nnc3-c3ccncc3)SC2)cc1 | 81.7 | 76.5 |
| Cc1ccc2occ(/C=N/NC(=O)c3ccccc3Br)c(=O)c2c1 | 94.7 | 114 |
| Cc1ccc(S(=O)(=O)Nc2ccc3cc([N+](=O)[O-])ccc3c2[N+](=O)[O-])cc1 | 109 | 101 |
| Cc1cc(C)c(C#N)c(SCC(=O)c2ccc(Cl)cc2Cl)n1 | 111 | 101 |
| CC(=O)OCCCNc1cc(Sc2ccc(Cl)cc2)c2nonc2c1[N+](=O)[O-] | 100 | 113 |
| CC(C)Cc1nc2oc3c(NCC4CCCO4)ncnc3c2c2c1CCC2 (configuration not stated) | 101 | 98.5 |
| COc1ccc2cc3c(N)nn(C(=O)c4ccccc4[N+](=O)[O-])c3nc2c1 | 101 | 111 |
| CCOc1ccc(C(C(=O)NC2CCCC2)N(C(=O)c2snc(C(N)=O)c2N)c2cccc(O)c2)cc1 (configuration not stated) | 105 | 96.6 |
| Cc1c(C(=O)OC2CCCC2)[nH]c2c1C(=O)CC(c1ccco1)C2 (configuration not stated) | 29 | 115 |
